# Results: the supplement of paper PMC10338343
# ± gives the standard deviation. In all, about 6,200 sequences were measured (“pre-steady-state target cleavage rate”: median about 0.29, highest 2% from about 2 on). Shown is part of a subset that was picked to be rich in the highest values.
# Tested on: MIWI (PIWIL1) piRISC loaded with piRNA #1 (30 nt)
# Test: pre-steady-state target cleavage rate (min^-1); MIWI and MILI are mouse PIWI proteins and EfPiwi is from a freshwater sponge; tags in brackets are library labels; higher = faster piRNA-guided slicing of the target
# Conditions: guide: piRNA #1 5'p-UGAGGUAGUAGGUUGUAUAGUAUCCAGAGG; auxiliary factor: 500 nM mouse GTSF1
# Summary of the method: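 Active affinity-purified piRISC carrying one synthetic guide (1 nM) was mixed with a transcribed, DNA-blocked target RNA library […] in HEPES–potassium acetate buffer at 33 °C for 0–8 or 0–960 min, with or without 500 nM GTSF1 partner protein. Uncleaved targets were then sequenced and normalised to depth and to weakly complementary targets. Three trials were pooled, and k3 was capped at 0.0001 min^-1. A burst-and-steady-state fit was applied to obtain the pre-steady-state cleavage rate.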
# 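Note: 1 nM active piRISC with 0.1 nM target library at 33 °C single turnover.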
row,Sequence,pre-steady-state target cleavage rate
1,GGAGUGGAUACUAUACAACCUACAACCUCA,0.314 ± 0.037
2,GGAGAGGAUACUAUACAACCUACCACCUCA,0.849 ± 0.049
3,CUUCUGGAUACUAUACAACCUACUACCUCA,1.99 ± 0.11
4,GGAGAGGAUACUUUAGAACCUACUACCUCA,0.919 ± 0.051
5,GGUCUCGAUUCUAUACAACCUACUACCUCA,1.74 ± 0.1
6,CCUCUGGAUACUAUUCAACCUACUACCACA,2.19 ± 0.18
7,GGUCUGGUUACUAUACAACCUACUACCACA,0.747 ± 0.068
8,GGAGAGGAUACUAUGCAACCUACUACCUCA,1.62 ± 0.095
9,GGUCUGGAUACUAUAGAACCUACUACCACA,0.0228 ± 0.0058
10,GGAGAGGAUACUAUAGAACCUACUUCCUCA,0.00722 ± 0.0046
11,CCUCUGGAUACUAUACAACCUACUACACUCA,0.874 ± 0.073
12,GCUCGGGAUACUAUACAACCUACUACCUCA,1.5 ± 0.071
13,CCUCUGGUUUCUAUACAACCUACUACCUCA,2.25 ± 0.15
14,GCUCUGGAUACUAUUCAACCUACUACCACA,1.9 ± 0.16
15,CCUCUGCAUACUAUACAACCUACUACCUCA,2.01 ± 0.12
16,GCUCUGAGAUACUAUACAACCUACUACCUCA,2.07 ± 0.12
17,GGAGUGGAUUCUAAACAACCUACUACCUCA,0.994 ± 0.069
18,GCUCUGGAUACUAUACAACCUACUUACCUCA,2.1 ± 0.13
19,GGAGACCUAUGUAUACAACCUACUACCUGCA,0.0855 ± 0.011
20,CCUCAGCAUACUAUACAACCUACUACCUCA,2.12 ± 0.13
21,GGUCUGGUUACUUUACAACCUACUACCUCA,1.69 ± 0.13
22,GGAGUGGAUACUAAUACAACCUACUACCUCA,1.4 ± 0.1
23,GCUUUGGAUACUAUACAACCUACUACCUCA,1.91 ± 0.11
24,GGUCUGGAUACAAUACAACCUAGUACCUCA,0.562 ± 0.054

row,Sequence,pre-steady-state target cleavage rate
1,GGACUGGUUACUAUACAACCUACUACCUCA,1.65 ± 0.13
2,CCUCAGGAUACAAUACAACCUACUACCUCA,2.01 ± 0.12
3,GGAGACCUAUGUAUACAACCUACUACUCA,0.00349 ± 0.0019
4,GGACUGCGAUACUAUACAACCUACUACCUCA,1.79 ± 0.13
5,GGUCUGCAUACUAUACAACCUACUACCUCA,1.71 ± 0.1
6,GGUCUGGAAACUAUACAACCUAGUACCUCA,0.484 ± 0.077
7,GGAGUGGAUACUUUACAACCUACUACCUCA,1.53 ± 0.086
8,GGAGAGUGAUACUAUACAACCUACUACCUCA,2.1 ± 0.15
9,GGUCUGGAUACUUAUCAACCUACUACCUCA,0.863 ± 0.11
10,GGAGACCAUACUUUACAACCUACUACCUCA,1.3 ± 0.087
11,GCUCUGGAUACUAUACAACCUACUACUCA,1.64 ± 0.14
12,GGACUCGAUACUAUACAACCUACUACCUCA,1.69 ± 0.12
13,GCUCUGGAUACUAUAUAACCUACUACCUCA,1.79 ± 0.1
14,CCUCUGGAUACAAUACAACCUACUACCUGA,0.657 ± 0.085
15,GGUCUGAGAUACUAUACAACCUACUACCUCA,1.89 ± 0.11
16,GGAGACGAUACUAUACAACCUACUACCGUCA,0.443 ± 0.065
17,GCUCUGGAUAUUAUACAACCUACUACCUCA,2.06 ± 0.11
18,GGAGUGGUUACUAUAGAACCUACUACCUCA,1.24 ± 0.08
19,GGAGACGAUACGUAUACAACCUACUACCUCA,1.4 ± 0.13
20,GCUCUGGAUACUAUCCAACCUACUACCUCA,2.05 ± 0.14
21,GCUCUGCAUACUUUACAACCUACUACCUCA,1.68 ± 0.11
22,CUCUCUGGAUACUAUACAACCUACUACCUCA,2.1 ± 0.13
23,GGUCUUGAUACUAUACAACCUACUACCUCA,1.87 ± 0.11
24,CCACUCGAUACUAUACAACCUACUACCUCA,2.13 ± 0.14

row,Sequence,pre-steady-state target cleavage rate
1,CCUCUGGAUACUAAACAACCUACUACCUCA,1.86 ± 0.12
2,GGACUGGAUAACUAUACAACCUACUACCUCA,1.11 ± 0.087
3,GGAGACCAUACUAUACAACCUACUACUUCA,2.14 ± 0.14
4,GGAGACCUAACUAUACAACGUACUAGCUCA,0.024 ± 0.0084
5,CCUCUGGAUACUAUACUACCUACAACCUCA,1.08 ± 0.098
6,CCUCUGGAUACUAUUACAACCUACUACCUCA,1.82 ± 0.12
7,GGACUGGAUACUAUACAACCUCCUACCUCA,0.801 ± 0.052
8,GGAGACCUAUGAUAUGUACCUACUAACUCA,< 0.0001
9,GGAGACGAUACUAUACAACCUACUACGUGA,0.348 ± 0.054
10,GGUCUGGAUACUAUACUUCCUACUACCUCA,0.248 ± 0.029
11,GGUCUCCAUACUAUACAACCUACUACCUCA,1.79 ± 0.1
12,GGAGACCAUUCUAUACAACCUACAACCUCA,0.667 ± 0.075
13,GGUCGUGGAUACUAUACAACCUACUACCUCA,1.72 ± 0.093
14,GGAGUGCAUACUAUACUACCUACUACCUCA,1.13 ± 0.092
15,CCUCUCGAUACAAUACAACCUACUACCUCA,2.17 ± 0.14
16,GCACUGGAUACAAUACAACCUACUACCUCA,1.8 ± 0.1
17,GCUCUGCAUUCUAUACAACCUACUACCUCA,1.65 ± 0.11
18,GGAGACCUAUGAUAUGUACCAACAACCUCA,< 0.0001
19,GCUCUGGAUAGAUUACAACCUACUACCUCA,0.735 ± 0.048
20,CCUCUCGAUACUAUACAACCUACUACCUGA,0.985 ± 0.087
21,GGUCCGGAUACUAUACAACCUACUACCUCA,1.76 ± 0.11
22,GCUCAGGAUACAAUACAACCUACUACCUCA,1.9 ± 0.12
23,GCUCUGGAUACUUAUACAACCUACUACCUCA,1.53 ± 0.084
24,GGUCUGGAUACUAUACUACCUACAACCUCA,0.456 ± 0.054

row,Sequence,pre-steady-state target cleavage rate
1,GCACUGGUUACUAUACAACCUACUACCUCA,1.84 ± 0.11
2,GCUCUGGAUACUAUACAACCUACUACUUCA,2.26 ± 0.14
3,GCUCUGGUUACAAUACAACCUACUACCUCA,1.98 ± 0.12
4,GGUCAGGAUACUAUACAUCCUACUACCUCA,1.54 ± 0.079
5,GCUCUGAUACUAUACAACCUACUACCUCA,1.9 ± 0.12
6,GCUCAGGAUACUAUACAUCCUACUACCUCA,1.85 ± 0.099
7,CCUCUCGAUACUUUACAACCUACUACCUCA,2.13 ± 0.14
8,GGAGACGAUACUAUACAUGCUACUACCUCA,0.755 ± 0.037
9,CCUCAGGAUACUAUACAUCCUACUACCUCA,2.03 ± 0.12
10,GGAGACCUAUGUAUACCACCUACUACCUCA,0.0149 ± 0.0026
11,GGAGACCAUACUAUUCAACCUACUACCACA,1.05 ± 0.078
12,CCUCGUGGAUACUAUACAACCUACUACCUCA,2.17 ± 0.16
13,GGAGACCAUACUAUACAACCUACUACCUUCA,1.59 ± 0.1
14,GCCUCUGGAUACUAUACAACCUACUACCUCA,1.89 ± 0.12
15,GGACUGGAUACAAUACAAGCUACUACCUCA,0.683 ± 0.041
16,GGAGACCAAACUAUACAACCUAGUACCUCA,0.226 ± 0.033
17,GCUCUGGAUACUAUACAACCUCUACCUCA,0.00616 ± 0.003
18,GGUCUGGAUAAUAUACAACCUACUACCUCA,1.88 ± 0.12
19,CCUCUGGAUACUAUACAAACUACUACCUCA,1.27 ± 0.047
20,GCUCACGAUACUAUACAACCUACUACCUCA,1.83 ± 0.092
21,CCACUGGAUUCUAUACAACCUACUACCUCA,2.08 ± 0.12
